Test results: PubChem BioAssay AID1159580 (chemical genetic matrix, 2015)
“And” between values parts separate entries of the source, which are not always exact repeats. Identical values can stand only once. The campaign covered roughly 5,500 compounds. About 2,000 (36%) were called active. Roughly 18% stayed inconclusive and do not appear here. No stated cut-off is given here; in the data, active means normalized growth mostly below about 0.91 (no sharp cut-off); inconclusive means no clear call, values can overlap the other calls; inactive means mostly above about 0.92. This is one part of the list.

Assay: chemical genetic growth profiling, strain panel (AID 1159580);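 further: tested at 20 µM; growth read once vehicle control cultures reached saturation at 30 °C; 1 = growth at the plate median or of vehicle wells; lower values mean less growth of the strain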
Details: S. cerevisiae deletion strains, growth OD

Measured: normalized growth

CC(=O)OCC[C@H](C)CCC=C(C)C
inactive: locus YAL013W, strain DEP1, hits give low values 1 | locus YAL021C, strain ccr4, hits give low values 0.993 | locus YAL026C, strain drs2, hits give low values 0.993 | locus YAL030W, strain snc1, hits give low values 0.989 | locus YBL061C, strain skt5, hits give low values 0.992 | locus YBR009C, strain hhf1, hits give low values 1.06 | locus YBR021W, strain FUR4, hits give low values 0.991 | locus YBR023C, strain chs3, hits give low values 0.995 | locus YBR171W, strain sec66, hits give low values 0.983 | locus YBR229C, strain ROT2, hits give low values 1.01 | locus YBR231C, strain swc5, hits give low values 0.986 | locus YBR279W, strain paf1, hits give low values 0.997 | locus YCL011C, strain gbp2, hits give low values 1.01 | locus YCL016C, strain dcc1, hits give low values 0.994 | locus YCL029C, strain bik1, hits give low values 1.03 | locus YCL061C, strain MRC1, hits give low values 1 | locus YCL069W, strain vba3, hits give low values 0.989 | locus YCR088W, strain abp1, hits give low values 0.989 | locus YDL005C, strain med2, hits give low values 0.978 | locus YDL035C, strain GPR1, hits give low values 1.02 | locus YDL040C, strain nat1, hits give low values 0.993 | locus YDL074C, strain BRE1, hits give low values 1.05 | locus YDL101C, strain DUN1, hits give low values 1.01 | locus YDL185W, strain tfp1, hits give low values 1.02 | locus YDL192W, strain arf1, hits give low values 1.04 | locus YDR001C, strain nth1, hits give low values 0.998 | locus YDR069C, strain doa4, hits give low values 0.991 | locus YDR101C, strain arx1, hits give low values 1.03 | locus YDR137W, strain rgp1, hits give low values 0.974 | locus YDR150W, strain NUM1, hits give low values 1.01 | locus YDR159W, strain sac3, hits give low values 1.02 | locus YDR162C, strain NBP2, hits give low values 1.01 | locus YDR195W, strain ref2 0.949 | locus YDR297W, strain sur2, hits give low values 1.01 | locus YDR318W, strain mcm21, hits give low values 1.02 | locus YDR334W, strain swr1, hits give low values 0.998 | locus YDR335W, strain msn5, hits give low values 0.992 | locus YDR388W, hits give low values 1.02 | locus YDR392W, strain spt3, hits give low values 0.966 | locus YDR502C, strain sam2, hits give low values 1.01 | locus YEL003W, strain gim4, hits give low values 1 | locus YEL037C, strain rad23, hits give low values 0.995 | locus YEL061C, strain CIN8 (second series), hits give low values 1.03 | locus YEL061C, strain CIN8, hits give low values 1.01 | locus YER015W, strain faa2, hits give low values 0.993 | locus YER016W, strain bim1, hits give low values 0.962 | locus YER110C, hits give low values 1.03 | locus YER111C, strain swi4, hits give low values 0.992 | locus YER155C, strain BEM2 (second series), hits give low values 0.973 | locus YER155C, strain BEM2, hits give low values 0.988 | locus YER167W, strain BCK2, hits give low values 1.01 | locus YFR010W, strain ubp6, hits give low values 1.01 | locus YGL078C, strain dbp3, hits give low values 1.01 | locus YGL086W, strain mad1, hits give low values 1.01 | locus YGL167C, strain pmr1, hits give low values 0.99 | locus YGL173C, strain kem1, hits give low values 0.986 | locus YGL227W, strain vid30, hits give low values 0.987 | locus YGL240W, strain doc1, hits give low values 0.978 | locus YGL248W, strain PDE1, hits give low values 1.02 | locus YGL253W, strain hxk2, hits give low values 0.997 | locus YGR135W, strain pre9, hits give low values 1.06 | locus YGR252W, strain gcn5, hits give low values 1.06 | locus YHR013C, strain ard1, hits give low values 0.967 | locus YHR027C, strain rpn1, hits give low values 0.99 | locus YHR030C, strain SLT2, hits give low values 1 and 1.01 | locus YHR079C, strain IRE1 (second series), hits give low values 1.02 | locus YHR079C, strain IRE1, hits give low values 1.01 | locus YHR094C, strain hxt1, hits give low values 1.02 | locus YHR129C, strain ARP1, hits give low values 0.999 | locus YHR142W, strain chs7, hits give low values 0.988 | locus YHR200W, strain rpn10, hits give low values 1.03 | locus YIL066C, strain RNR3, hits give low values 1.01 | locus YIL073C, strain SPO22, hits give low values 1.1 | locus YIL125W, strain kgd1, hits give low values 1.01 | locus YIR030C, strain dcg1, hits give low values 1.02 | locus YJL092W, strain hpr5, hits give low values 0.999 | locus YJL095W, strain BCK1 (second series), hits give low values 0.99 | locus YJL095W, strain BCK1, hits give low values 1.02 | locus YJL115W, strain asf1, hits give low values 0.991 | locus YJL129C, strain trk1, hits give low values 0.968 | locus YJL134W, strain LCB3, hits give low values 1.01 | locus YJL154C, strain vps35, hits give low values 0.981 | locus YJL164C, strain tpk1, hits give low values 1.02 | locus YJL166W, strain qcr8, hits give low values 0.96 | locus YJL168C, strain set2, hits give low values 1.02 | locus YJL187C, strain SWE1 (second series), hits give low values 1.02 | locus YJL187C, strain SWE1, hits give low values 0.982
